The list shows a part of the results. A call without a number means that no potency is given here. The source made the active and inactive calls. Calls come from the whole dose curve; as a rule, active = well fitted inhibition curve with a large enough effect; inconclusive = small, poorly fitted or top-dose-only effect, or another doubt; inactive = no such curve, though single readings can be large or run the other way.
These compounds were tested against Vitamin D3 receptor (Homo sapiens) (UniProt P11473) (assay: qHTS for Inhibitors of the vitamin D receptor (VDR): Hit Validation using a Beta-Lactamase Assay (AID 602202)). Conditions: VDR beta-lactamase reporter cells, FRET ratio, cells co-treated with VDR agonist LG190178; series mostly up to 46.1 µM.
Sequence of Vitamin D3 receptor (Homo sapiens) (P11473 whole entry, looked up): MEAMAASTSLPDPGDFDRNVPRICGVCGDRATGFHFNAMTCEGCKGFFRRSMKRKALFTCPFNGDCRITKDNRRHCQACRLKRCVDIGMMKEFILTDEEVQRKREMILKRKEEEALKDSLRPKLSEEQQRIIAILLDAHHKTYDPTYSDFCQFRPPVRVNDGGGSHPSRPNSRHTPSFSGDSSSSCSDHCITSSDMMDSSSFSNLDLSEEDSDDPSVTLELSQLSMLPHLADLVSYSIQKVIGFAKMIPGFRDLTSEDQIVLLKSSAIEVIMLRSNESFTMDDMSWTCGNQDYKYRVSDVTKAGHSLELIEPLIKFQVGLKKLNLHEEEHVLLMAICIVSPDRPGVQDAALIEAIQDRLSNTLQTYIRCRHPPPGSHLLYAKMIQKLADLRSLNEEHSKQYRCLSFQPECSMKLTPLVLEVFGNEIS
Description: The vitamin D receptor (VDR) is a ligand-activated transcription factor and is partially responsible for the regulation of the endocrine system. This includes the transcriptional regulation of genes involved in the production of the parathyroid hormone (PTH) and the regulation of the blood calcium level. High levels of PHT can cause hypercalcemia in the case of primary and tertiary hyperparathyroidism. The VDR-mediated gene regulation, activated by its ligand 1,25-dihydroxyvitamin D3 (1,25-(OH)2D3), is governed by the recruitment of coactivators. Our hypothesis is that small molecules, with the ability to inhibit the interaction between VDR and certain coactivators, are able to selectively modulate VDR-mediated transcription. Our long term objective is the application these VDR-coactivator inhibitors to study the role of VDR-coactivator binding for specific VDR regulated genes. Ultimately, these molecules can be developed into new treatments for hypercalcemic hyperparathyroidism. No small molecule or non-peptide inhibitors are known for the VDR-coactivator interaction.
In a collaboration between the University of Wisconsin, Milwaukee and the NIH Chemical Genomics Center (NCGC) a HTS-compatible enzymatic assay was developed. The assay uses fluorescence polarization as its read-out to measure the inhibition between VDR and coregulator peptide SRC2-3 exerted by small molecules. This assay was used to screen the NIH Molecular Libraries Small Molecule Repository (MLSMR). The cell-based VDR transcription assay was carried out with commercially available stably transfected HEK293 cells. The cell line expresses a fusion protein of VDR-GAL4 DNA binding domain, which is activated by agonist LG190178 and induces transcription of a beta-lactamase reporter gene under control of an UAS response element. Successful activation is detected by a decrease in time-resolved fluorescence resonance energy transfer (TR-FRET) caused by enzymatic cleavage of fluorescent betalactam substrate added after 24h incubation. The cleaved substrate concentration was quantified by measuring the fluorescence emission at 447 nm.
NIH Chemical Genomics Center [NCGC]
NIH Molecular Libraries Probe Centers Network [MLPCN]
Assay Submitter (PI): Alexander Arnold, University of Wilwaukee
Plate: 384 black clear bottom, tissue culture treated
Step 1: Plate 20,000 cell per well (32 uL)
Step 2: 4 hours incubatio
Step 3: Add screening compounds
Step 5: 18 hour incubation
Step 6: Add FRET reagent (6 uL)
Step 7: 2 hour incubation
O=c1[nH]c(/C=C\c2cccc(C(F)(F)F)c2)nc(O)c1[N+](=O)[O-] was tested, and the Potency was “inactive”.
O=[N+]([O-])/C=C/c1ccc2c(ccn2Cc2ccccc2)c1 was tested, and the Potency was 18.4 µM (active).
In the case of C=CCOc1ccc(/C=C2/C(=O)ON=C2C)cc1OCC, the Potency is reported as “inactive”.
For CCOC(=O)c1sc(=S)n2c1[nH]c(=O)c1ccc(C(=O)OC)cc12, the Potency was “inactive”.
For CSc1nnc(NC(=O)c2nc(S(=O)(=O)Cc3ccc(C)cc3)ncc2Cl)s1, the Potency was 5.8 µM (active).
CC(=O)N1CC[n+]2c(-c3ccc([N+](=O)[O-])cc3)csc21 was tested, and the Potency was “inactive”.
In the case of Cc1cc(C)nc(S/C=C/C(=O)c2ccccc2)n1, the Potency is reported as 3.26 µM (active).
In the case of Cc1ccc(-c2nc3ccccn3c2Nc2c(C)cccc2C)o1, the Potency is reported as “inactive”.
CC(=O)N(C1=C(Cl)C(=O)c2ccccc2C1=O)c1ccc(C(=O)O)cc1 was tested, and the Potency was 20.6 µM (active).
For CCOC(=O)N1CCN(C(c2cccnc2)c2ccc3cccnc3c2O)CC1 (stereo not drawn), the Potency was “inactive”.
For CN(C)N=Nc1ccc2nc[nH]c2c1, the Potency was “inactive”.
COC(=O)/C=C\C(=O)Nc1cccc([N+](=O)[O-])c1 was tested, and the Potency was 14.6 µM (active).
In the case of Cc1cccc(CS(=O)(=O)c2ncc(Cl)c(C(=O)Nc3ccc(F)cc3)n2)c1, the Potency is reported as 5.17 µM (active).
With COc1ccc(CS(=O)/C(Cl)=C(/Cl)C(=O)Nc2ccc(OC)nc2)cc1 (stereo not drawn) the Potency was 0.731 µM (active).
With O=C(Nc1nc(-c2ccncc2)cs1)C1COc2ccccc2O1 (stereo not drawn) the Potency was “inactive”.
With c1ccc2c(C[n+]3csc4ccccc43)cccc2c1 the Potency was “inactive”.
For O=C(/C=C/c1ccc(Cl)cc1Cl)c1cccnc1, the Potency was “inactive”.
With CC1CCN(C(=S)c2ccc(-c3ccc(Cl)cc3Cl)o2)CC1 the Potency was “inactive”.
For COc1ccc(OCc2nnc3n2N=C(c2ccccc2)C(CC(=O)O)S3)cc1 (stereo not drawn), the Potency was “inactive”.
In the case of O=c1cc(CO)oc(C(Nc2cccc(C(F)(F)F)c2)c2ccccn2)c1O (stereo not drawn), the Potency is reported as “inactive”.
In the case of C[C@@H](NC(=O)OC(C)(C)C)c1nnc(S(=O)(=O)Cc2ccccc2)o1, the Potency is reported as 23.1 µM (active).
CCCCS(=O)(=O)c1oc(-c2cccs2)nc1S(=O)(=O)c1ccccc1 was tested, and the Potency was 5.8 µM (active).
CCOC(=O)c1sc(NC(=O)CSc2nc(C)cc(C(F)(F)F)n2)c(C#N)c1C was tested, and the Potency was “inactive”.
For Cc1ccc(O)c(NC(=O)CCS(=O)(=O)c2nc(-c3ccc4c(c3)OCO4)cc(C(F)(F)F)n2)c1, the Potency was 23.1 µM (active).
In the case of Cc1cccc(Oc2c([N+](=O)[O-])c(=O)n(C)c3ccccc23)c1, the Potency is reported as “inactive”.
With O=C(/C=C/c1ccc(Cl)c([N+](=O)[O-])c1)c1cccnc1 the Potency was “inactive”.
O=C(/C=C/c1ccccc1)c1ccccc1O was tested, and the Potency was “inactive”.
For CCOc1ccc(N(Cc2ccccc2)C(=O)c2nc(S(C)(=O)=O)ncc2Cl)cc1, the Potency was 20.6 µM (active).
Potency is the fitted concentration of half-maximal effect.
